# Article PMC4336329 (PLoS ONE, 2015)
# The campaign covered roughly 310,000 compounds. About 14,000 (4.5%) showed an effect of 50% or more. Effects have a minus sign here. This is one part of a sample in which strong results are shown more often than they occur.
# Target: human ether-à-go-go-related gene (hERG) potassium channel (human, UniProt Q12809)
# Assay: primary screen, population patch clamp on CHO cells stably expressing hERG; higher = less effect of the substance
# 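Note: peak tail current of the secondary pulse compared with the same well before compound.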
# Chain of human ether-à-go-go-related gene (hERG) potassium channel (Q12809 whole entry, looked up): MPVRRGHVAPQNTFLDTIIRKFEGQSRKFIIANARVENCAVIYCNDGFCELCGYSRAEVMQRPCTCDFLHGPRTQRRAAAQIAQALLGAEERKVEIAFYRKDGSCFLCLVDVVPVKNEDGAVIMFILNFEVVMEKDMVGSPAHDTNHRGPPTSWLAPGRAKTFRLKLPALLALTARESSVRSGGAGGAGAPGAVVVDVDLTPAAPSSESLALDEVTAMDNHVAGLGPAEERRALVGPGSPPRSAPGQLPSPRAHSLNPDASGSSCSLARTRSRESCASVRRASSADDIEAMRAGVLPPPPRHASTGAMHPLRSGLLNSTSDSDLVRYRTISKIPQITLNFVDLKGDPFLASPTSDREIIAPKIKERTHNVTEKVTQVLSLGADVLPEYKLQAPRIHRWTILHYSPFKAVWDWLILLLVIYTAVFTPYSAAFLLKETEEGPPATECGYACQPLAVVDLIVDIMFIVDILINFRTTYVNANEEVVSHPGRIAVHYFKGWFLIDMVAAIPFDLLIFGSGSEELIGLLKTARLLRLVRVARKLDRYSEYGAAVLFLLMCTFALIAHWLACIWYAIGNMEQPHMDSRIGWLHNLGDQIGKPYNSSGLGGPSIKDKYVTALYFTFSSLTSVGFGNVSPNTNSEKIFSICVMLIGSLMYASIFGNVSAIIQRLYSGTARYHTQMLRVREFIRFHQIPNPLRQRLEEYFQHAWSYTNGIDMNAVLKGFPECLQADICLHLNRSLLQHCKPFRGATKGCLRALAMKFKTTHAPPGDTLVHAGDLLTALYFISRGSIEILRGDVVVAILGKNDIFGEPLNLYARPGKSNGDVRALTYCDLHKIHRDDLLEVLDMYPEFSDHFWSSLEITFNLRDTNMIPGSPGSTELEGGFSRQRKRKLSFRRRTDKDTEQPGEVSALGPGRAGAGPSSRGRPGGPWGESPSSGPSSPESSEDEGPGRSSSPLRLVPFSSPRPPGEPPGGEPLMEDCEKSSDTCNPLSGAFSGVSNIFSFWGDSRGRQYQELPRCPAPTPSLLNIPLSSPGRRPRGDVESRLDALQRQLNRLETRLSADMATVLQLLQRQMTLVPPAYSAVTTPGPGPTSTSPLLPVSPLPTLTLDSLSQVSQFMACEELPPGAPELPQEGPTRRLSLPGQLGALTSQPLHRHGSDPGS
row,Structure (SMILES),"hERG current change (%, negative = inhibition) at 10uM"
1,Cc1ccc2c(c1)C1CN(C)CCC1N2C(=O)c1cccc(S(=O)(=O)N(C)C)c1.c1ccccc1 (stereo not drawn),-25%
2,O=C(CNS(=O)(=O)c1ccccc1)NCC(=O)OCc1ccc(Br)cc1,-6.92%
3,CC(C)(C)NC(=O)COC(=O)c1cc(S(=O)(=O)N2CCCCC2)ccc1N1CCOCC1,-6.23%
4,CCOc1ncccc1C(=O)OCC(=O)Nc1cc(S(=O)(=O)N(CC)CC)ccc1C,-42.8%
5,O=C(N/N=C/c1cc([N+](=O)[O-])ccc1Cl)c1cc(-c2ccccc2)nc2ccccc12,7.64%
6,O=C(O)c1ccc(C2SCC(=O)N2Cc2ccccc2)cc1 (stereo not drawn),-0.7%
7,Cc1cc(NC(=O)CSc2nc3c(sc4ccccc43)c(=O)n2CCc2ccccc2)n[nH]1,-19.6%
8,CCOC(=O)c1nn(-c2ccc(C)cc2)c(=O)cc1OCC(=O)N1CCN(c2ccccc2)CC1,-51.9%
9,Cc1ccc(C(=O)CCC(=O)N2CCN(c3ccc(F)cc3)CC2)cc1,-10.1%
10,COc1cc(OC)cc(C(=O)NC(=S)Nc2cc3oc4ccccc4c3cc2OC)c1,18.5%
11,CN(Cc1ccco1)S(=O)(=O)c1ccc(CN2C(=O)c3cccnc3C2=O)s1,-63.4%
12,O=C(/C=C/c1ccccc1)Nc1cccnc1,-26%
13,CCN(CC)c1ccc(NC(=O)CSc2ccsc2[N+](=O)[O-])c(C)c1,5.74%
14,Cc1cc(C)n2nc(C(=O)OCCOc3cccc(Br)c3)nc2n1,-21.6%
15,CC(=O)c1ccc(N(CC(=O)NC2CCCCC2)C(=O)CNC(=O)c2ccco2)cc1,-7.74%
16,CCN(CC)CCNCC(O)(c1ccc(Cl)cc1)c1ccc(Cl)cc1,-82.4%
17,CN(C)/C=C1\N=C(c2ccccc2)OC1=O,3.09%
18,c1cc(OCCCN2CCCCC2)ccc1CN1CCCCC1,14.1%
19,Cl.Nc1nc(N2CCN(C(=O)c3ccco3)CC2)nc2ccc(Br)cc12,-59.5%

row,Structure (SMILES),"hERG current change (%, negative = inhibition) at 10uM"
1,Cc1ccccc1OCC(=O)N(Cc1nnc(-c2ccc(Cl)cc2)o1)C(C)C,-53.5%
2,CC(=NCCCn1ccnc1)C1=C(O)c2ccccc2C1=O,-68%
3,CCOC(=O)c1oc2ccccc2c1NC(=O)COc1cccc(OC)c1,10.4%
4,COc1ccc2c(c1)CC/C(=C/c1cc(OC)c(OC)c(OC)c1)C2=O,-1.54%
5,Cc1cc(N2C(=O)c3ccccc3C2=O)n(C)n1,9.7%
6,COc1ccc(NC2c3ccccc3C(=O)N2c2ccccn2)cc1Cl (stereo not drawn),-5.24%
7,COCCNC(=O)CSc1nc2nn(-c3ccccc3)c(=O)c-2c2n1CCCCC2,23.2%
8,CCCCC1=CC2=CC(=O)C(C)(OC(=O)CC)C(=O)C2=CN1CCCCO (stereo not drawn),0.395%
9,CCOc1ccc2c(=O)c(Oc3ccccc3)c(C)oc2c1,-6.41%
10,O=C(C1=NN[C@@H]2C(=O)N(Cc3ccccc3)C(=O)[C@H]12)c1ccc(F)cc1,7.44%
11,Cc1ccccc1NC(=S)N(CCN1CCCCCC1)Cc1cccs1,-39.5%
12,CN1CCN(c2nc(Nc3cccc(C(F)(F)F)c3)nc(N3CCOCC3)n2)CC1,-60%
13,COc1ccc(N2CCN(CCCNC(=O)C(=O)c3c(C)n(C)c4ccccc34)CC2)cc1,-64.1%
14,CC(C)c1cc(CNC(=O)c2ccc(OC3CCN(Cc4ccccn4)CC3)cc2)on1,-16.1%
15,CC(C)N(C(=O)COC(=O)CNC(=O)c1ccc(Br)cc1)c1ccccc1,-15.5%
16,Cc1nc2ccccc2c2oc(C(=O)N3CCN(C4CCCCC4)CC3)cc12,-64.7%
17,CCN1C(=O)/C(=C\N2CCN(c3ccc(F)cc3)CC2)SC1=S,15.5%
18,CC(OC(=O)Cc1c[nH]c2ccccc12)C(=O)Nc1ccccc1F (stereo not drawn),-11.7%
19,O=C(COC(=O)Cn1cnc2ccccc21)Nc1cc(S(=O)(=O)N2CCOCC2)ccc1Cl,-0.439%

row,Structure (SMILES),"hERG current change (%, negative = inhibition) at 10uM"
1,CC(=O)c1ccc(NS(=O)(=O)c2c(C)cc(C)cc2C)cc1,17.9%
2,Cc1ccc(N2CC(C(=O)NCCN3CCOCC3)CC2=O)cc1C (stereo not drawn),10.2%
3,c1cnc2ccc(C(c3nnnn3C3CCCCC3)N3CCCCC3)cc2c1 (stereo not drawn),-15.6%
4,COc1ccc(S(=O)(=O)N2CCCCC2)cc1NC(=O)CCc1nc2ccccc2c(=O)[nH]1,0.795%
5,C=CCn1c(COc2ccccc2OC)nc2ccccc21,-0.267%
6,CCN1CCN(C(c2ccccn2)c2c(NC(=O)c3ccccc3)sc(C)c2C)CC1 (stereo not drawn),-59.8%
7,Cc1cc(C(=O)CSc2ncn[nH]2)c(C)n1-c1cccc(S(=O)(=O)N2CCOCC2)c1,-28.5%
8,CCOC(=O)C1=C(N)Oc2cc(C)[nH]c(=O)c2C1c1ccncc1 (stereo not drawn),11.9%
9,CCn1nc(C)cc1C(=O)N1CCCC(C(=O)c2ccc(OC)cc2C)C1 (stereo not drawn),3.32%
10,CC(=O)N1CCN(Cc2nc3cc(NC(=O)c4ccccc4Cl)ccc3n2C)CC1,-20.8%
11,COc1ccc(Cl)c(NCCC(=O)O)c1,15.5%
12,CN1CCN(C(=O)c2cc3cc(Cl)ccc3[nH]2)CC1.Cl,-35.7%
13,COC(=O)/C(=N\OCc1ccc(C#N)cc1)c1c(C)nn(C)c1C,-29.3%
14,COc1cccc(CN2CCN(Cc3ccc(OC)c(OC)c3)CC2CCO)c1 (stereo not drawn),-27.2%
15,O=C(C1CCN(C2CCN(Cc3ccc4cc(F)ccc4n3)CC2)CC1)N1CCCC1,-77.3%
16,CCOc1ccc(CC(=O)NC2CCN(Cc3ccccc3)CC2)cc1,-6.23%
17,Cl.O=C(c1ccco1)N1CCN(C(c2ccccc2Cl)c2nnnn2Cc2ccco2)CC1 (stereo not drawn),-65.1%
18,O=[N+]([O-])c1ccc(-c2nn(-c3ccccc3)cc2/C=N/n2c(-c3ccncc3)n[nH]c2=S)cc1,19.4%
19,CCOC(=O)C1(Cc2cccc(OC)c2)CCN(C2CCOCC2)CC1,-68.7%
